Molecules are shown by their SMILES. This is part of a sample that, as a whole, favours compounds with a hit. Of some 79,000 tested, about 15% had one in any assay. Unmarked numbers belong to inactive results. Active and inactive are the calls of the source. Cut-off read from the data, not from the text of the source: active = growth inhibition above about 70%; inactive = the rest.

This experiment can be described thus: NCI Yeast Anticancer Drug Screen. Data for the mlh1 rad18 strain (AID 175). Particulars: S. cerevisiae mlh1 rad18 strain growth inhibition; at 50.0 µM; active compounds read high. Put shortly:
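Cells of a genetically altered yeast strain, deficient in DNA damage repair, were treated with compound. Their growth was then compared with that of vehicle-treated cultures to give inhibition.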
Regarding `Cc1cc(SCC(=O)c2ccc(Cl)cc2)cc(C)[o+]1`, the growth inhibition is 92.3% (active).
For the compound `Cn1cnc([N+](=O)[O-])c1Sc1nc2ccccc2s1`, the growth inhibition is 90% (active).
Consider `CCOC(=S)SSC(=S)NCCNC(=S)SSC(=S)OCC`, for which the growth inhibition is 76.4% (active).
For the compound `Cc1nc(C)c(C(=O)NNC(=O)C[N+](C)(C)C)cc1C(=O)NNC(=O)C[N+](C)(C)C`, the growth inhibition is -25.4%.
`CC/C(=C(\CC)c1ccc(O)c(CN(CC)CC)c1)c1ccc(OC)cc1`: the growth inhibition is 99.5% (active).
As for `CC(C)N(C(=O)CC1(O)CCCCC1)C(C)C`, the growth inhibition was 1.85%.
As to `CCCCN(CCCC)CC(O)c1cc(-c2ccc(Cl)cc2)nc2cc(C)ccc12` (stereo unspecified), the growth inhibition is 99.1% (active).
`C/C(=C\c1ccccc1Cl)c1ccccn1`: the growth inhibition was 83% (active).
Turning to `O=C(OC1C2CCC2C2CC21)c1cc([N+](=O)[O-])cc([N+](=O)[O-])c1` (stereo unspecified), the growth inhibition is 58.9%.
Regarding `O=c1[nH]c2c([N+](=O)[O-])cc(Cl)cc2nc1/C=C(\O)c1ccc(F)cc1`, the growth inhibition was 87.3% (active).
As for `CC(=O)N[C@H]1CC[C@H]2[C@@H]3CCC4=CC(=O)CC[C@]4(C)[C@H]3CC[C@]12C`, the growth inhibition is 93.8% (active).
Regarding `CC12OC(=O)C(C(N)=O)=C1C=C(c1ccccc1)CC2c1ccccc1` (stereo unspecified), the growth inhibition is 86.1% (active).
Regarding `Cn1c2nc(-[n+]3ccccc3)nc-2c([O-])n(C)c1=O`, the growth inhibition was -8.75%.
In the case of `COc1cc(NCCCCCCCC2CCCCN2)c2ncccc2c1` (stereo unspecified), the growth inhibition was 98.4% (active).
In the case of `Nc1ncnc(N2CCOCC2)c1N`, the growth inhibition is 83.5% (active).
Then `CCCCCCCCCCCCNCC(=O)O`, with 92% (active).
Then `O=C(O)C1C2CC3CC(C2)CC1C3` (stereo unspecified), with 9.35%.
As to `CC(=O)OC1CCC2(C)C(=CCC3C2CCC2(C)C3CC(C(N)=O)C2C(C)=O)C1` (stereo unspecified), the growth inhibition was 59.3%.
Take `CC1(C)CC(=N/O)/C(=N/O)C(=N\NC(N)=S)/C1`: the growth inhibition is 73.5% (active).
For the compound `CCCCCCCCCCCCCCCCCC1=NCCN1`, the growth inhibition is 99.2% (active).
As for `O=c1c2ccccc2c2ccccc2c(=O)n1-c1cc2c3ccccc3ccc2c2ccccc12`, the figure is 37.8%.

The record behind these values is PubChem BioAssay (NCI).
